Data reported in PubChem BioAssay (EPA / NIEHS).
Inconclusive results are not listed. Active and inactive are the calls of the source. The calls were made as follows, unless noted: active = hit-call score of the fitted dose curve at least 0.9, where 1 is the maximum; inactive = score below 0.9.

Experiments:
[1] = read-out: Monokine induced gamma interferon (MIG), CXCL9 (gene 4283); experiment: BSK_3C_MIG: BioMAP Diversity Plus: 3C Assay for Monokine induced gamma interferon (MIG) Biomarker Activity (AID 2283021); conditions: primary human endothelial cells (HUVEC); actives raise or lower the signal
Method in brief: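 HUVEC primary endothelial cultures dosed with chemical; MIG quantified by ELISA at 24 h. Data fitted bidirectionally against DMSO control, with parallel SRB total-protein staining for cytotoxicity.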

[2] = target: human Vitamin D Receptor (VDR), VDR (gene 7421) (UniProt P11473); experiment: ATG_VDR_TRANS: Attagene TRANS-FACTORIAL HepG2 Assay for human Vitamin D Receptor (VDR) (AID 2283022; active = hit-call score of the fitted dose curve at least 0.9, where 1 is the maximum)
human Vitamin D Receptor (VDR), VDR (gene 7421), sequence (P11473 whole entry, looked up, the tested form may be a part): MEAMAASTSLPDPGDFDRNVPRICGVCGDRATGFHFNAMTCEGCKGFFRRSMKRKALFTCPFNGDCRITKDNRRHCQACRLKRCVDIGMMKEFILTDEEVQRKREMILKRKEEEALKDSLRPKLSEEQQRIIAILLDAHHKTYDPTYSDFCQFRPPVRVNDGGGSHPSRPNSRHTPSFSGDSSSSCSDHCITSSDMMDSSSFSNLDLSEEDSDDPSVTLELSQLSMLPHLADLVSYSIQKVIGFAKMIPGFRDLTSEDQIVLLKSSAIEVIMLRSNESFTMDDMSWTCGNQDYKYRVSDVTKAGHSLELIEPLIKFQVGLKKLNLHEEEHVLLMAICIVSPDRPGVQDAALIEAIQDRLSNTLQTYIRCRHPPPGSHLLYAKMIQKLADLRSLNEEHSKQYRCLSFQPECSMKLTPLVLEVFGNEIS
Method in brief: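 Transactivation by an exogenous VDR-Gal4 chimera in transiently transfected HepG2 cells was measured as reporter transcript level 24 hours after chemical treatment. RT-PCR products were analysed by capillary electrophoresis and fitted in the positive direction relative to DMSO.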

[3] = BSK_3C_SRB: Viability Assessment in the BioMAP Diversity Plus: 3C Assay (AID 2283023); conditions: primary human endothelial cells (HUVEC);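 also: fitted both ways against DMSO so a hit may be signal rise or drop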
Method in brief: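 Cytotoxicity readout in parallel HUVEC 3C cultures: after 24 h compound exposure, cells fixed with 10% TCA, stained with 0.1% SRB and read at 560 nm. Gain or loss relative to DMSO fitted.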

[4] = read-out: Matrix Metallopeptidase 1 (MMP1), MMP1 (gene 4312); experiment: BSK_BE3C_MMP1: BioMAP Diversity Plus: BE3C Assay for Matrix Metallopeptidase 1 (MMP1) Biomarker Activity (AID 2283024); conditions: primary human bronchial epithelial cells; actives raise or lower the signal
Method in brief: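 Human primary bronchial epithelial cells (BE3C system) dosed for 24 h; MMP-1 quantified by ELISA. Bidirectional fit against DMSO; cytotoxicity tracked in parallel cultures by SRB total-protein staining.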

[5] = BSK_3C_Vis: BioMAP Diversity Plus: 3C Assay for Morphology Visualization (AID 2283025); conditions: primary human endothelial cells (HUVEC);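 also: fitted both ways so gain or loss versus DMSO counts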
Method in brief: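 Human umbilical vein endothelial cell morphology was inspected by light microscopy 24 h after chemical dosing; scored bidirectionally relative to DMSO.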

[6] = read-out: Pselectin, SELP (gene 6403); experiment: BSK_4H_Pselectin: BioMAP Diversity Plus: 4H Assay for Pselectin Biomarker Activity (AID 2283026); conditions: primary human endothelial cells (HUVEC); actives raise or lower the signal
Method in brief: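 Primary human umbilical vein endothelial cells were treated 24 h, and cell-surface P-selectin was then quantified by ELISA. Bidirectional fit versus DMSO; cytotoxicity checked in parallel cultures by SRB total-protein staining.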

[7] = BSK_4H_SRB: Viability Assessment in the BioMAP Diversity Plus: 4H Assay (AID 2283027); conditions: primary human endothelial cells (HUVEC);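 also: cells exposed to compound for 24 h before staining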
Method in brief: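 Human umbilical vein endothelial cells, 24 h after chemical dosing; total protein measured by 0.1% sulforhodamine B staining after 10% TCA fixation, read at 560 nm. Bidirectional fitting against DMSO.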

[8] = BSK_BE3C_SRB: Viability Assessment in the BioMAP Diversity Plus: BE3C Assay (AID 2283028); conditions: primary human bronchial epithelial cells
Method in brief: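 Cytotoxicity read-out: SRB (0.1%) staining of TCA-fixed (10%) human lung bronchial epithelial cells, absorbance 560 nm, 24 h post-dosing. Curves fitted both directions relative to DMSO.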

[9] = read-out: Thrombomodulin, THBD (gene 7056); experiment: BSK_3C_Thrombomodulin: BioMAP Diversity Plus: 3C Assay for Thrombomodulin Biomarker Activity (AID 2283029); conditions: primary human endothelial cells (HUVEC); actives raise or lower the signal
Method in brief: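 Human umbilical vein endothelial cells were exposed to chemicals for 24 h; cell-surface thrombomodulin quantified by ELISA, with bidirectional fitting against DMSO baseline.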

[10] = read-out: Urokinase-type plasminogen activator receptor (uPAR), PLAUR (gene 5329); experiment: BSK_4H_uPAR: BioMAP Diversity Plus: 4H Assay for Urokinase-type plasminogen activator receptor (uPAR) Biomarker Activity (AID 2283030); conditions: primary human endothelial cells (HUVEC); actives raise or lower the signal
Method in brief: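 uPAR level read by ELISA on HUVEC cultures (BioMAP 4H) 24 h post-dosing, analyzed for gain or loss relative to DMSO. Parallel SRB staining assessed overt cytotoxicity.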

[11] = read-out: Vascular endothelial growth factor receptor 2 (Homo sapiens) (UniProt P35968); experiment: BSK_4H_VEGFRII: BioMAP Diversity Plus: 4H Assay for Vascular endothelial growth factor receptor 2 (VEGFR2) Biomarker Activity (AID 2283031); conditions: primary human endothelial cells (HUVEC); actives raise or lower the signal
Method in brief: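 Measured by ELISA after 24 h of compound treatment: VEGFR2 on primary human umbilical vein endothelial cells, fitted in both directions relative to DMSO. Parallel cultures received SRB staining (560 nm) for overt cytotoxicity.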

[12] = read-out: Human Leukocyte Antigen - DR isotype (HLADR), HLA-DRA (gene 3122); experiment: BSK_BE3C_HLADR: BioMAP Diversity Plus: BE3C Assay for Human Leukocyte Antigen - DR isotype (HLADR) Biomarker Activity (AID 2283032); conditions: primary human bronchial epithelial cells; actives raise or lower the signal
Method in brief: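 Human primary bronchial epithelial cells (BE3C system) exposed to compound for 24 hours; cell-surface HLA-DR measured by ELISA, fitted bidirectionally relative to DMSO. Total protein by SRB in parallel cultures tracked cytotoxicity.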

[13] = read-out: Vascular cell adhesion molecule 1 (VCAM1), VCAM1 (gene 7412); experiment: BSK_4H_VCAM1: BioMAP Diversity Plus: 4H Assay for Vascular cell adhesion molecule 1 (VCAM1) Biomarker Activity (AID 2283033); conditions: primary human endothelial cells (HUVEC); actives raise or lower the signal
Method in brief: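 Primary human umbilical vein endothelial cells, 4H stimulation system, treated for 24 h; cell-surface VCAM-1 quantified by ELISA. Bidirectional fitting against DMSO; cytotoxicity tracked by SRB total-protein staining in parallel cultures.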

[14] = read-out: Interferon-gamma inducible Protein 10 (IP10), CXCL10 (gene 3627); experiment: BSK_BE3C_IP10: BioMAP Diversity Plus: BE3C Assay for Interferon-gamma inducible Protein 10 (IP10) Biomarker Activity (AID 2283034); conditions: primary human bronchial epithelial cells; actives raise or lower the signal
Method in brief: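 Primary human bronchial epithelial cells, with IP-10 measured by ELISA 24 hours after chemical dosing. Bidirectional fit against DMSO; cytotoxicity checked by SRB total protein staining in parallel cultures.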

[15] = read-out: Monokine induced gamma interferon (MIG), CXCL9 (gene 4283); experiment: BSK_BE3C_MIG: BioMAP Diversity Plus: BE3C Assay for Monokine induced gamma interferon (MIG) Biomarker Activity (AID 2283035); conditions: primary human bronchial epithelial cells; actives raise or lower the signal;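 also: MIG protein measured by ELISA in BE3C cultures after 24 h of dosing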
Method in brief: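 Primary human bronchial epithelial cells treated for 24 h; MIG levels measured by ELISA, fitted bidirectionally versus DMSO. Parallel SRB total-protein staining assessed cytotoxicity.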

[16] = read-out: Transforming growth factor beta 1 (TGFb1), TGFB1 (gene 7040); experiment: BSK_BE3C_TGFb1: BioMAP Diversity Plus: BE3C Assay for Transforming growth factor beta 1 (TGFb1) Biomarker Activity (AID 2283036); conditions: primary human bronchial epithelial cells; actives raise or lower the signal
Method in brief: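 Primary human bronchial epithelial cells dosed with chemical; TGF-b1 measured by ELISA 24 h after dosing. Bidirectional curve fitting against DMSO negative control; SRB total-protein staining in parallel cultures gauged cytotoxicity.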

[17] = read-out: Plasminogen activator inhibitor-1 (PAI1), SERPINE1 (gene 5054); experiment: BSK_BE3C_PAI1: BioMAP Diversity Plus: BE3C Assay for Plasminogen activator inhibitor-1 (PAI1) Biomarker Activity (AID 2283037); conditions: primary human bronchial epithelial cells; actives raise or lower the signal
Method in brief: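 Primary human bronchial epithelial cells (BE3C system) exposed 24 h; PAI-1 quantified by ELISA. Parallel sulforhodamine B staining of total protein flags cytotoxicity. Bidirectional fit versus DMSO.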

[18] = read-out: urokinase plasminogen activator (uPA), PLAU (gene 5328); experiment: BSK_BE3C_uPA: BioMAP Diversity Plus: BE3C Assay for urokinase plasminogen activator (uPA) Biomarker Activity (AID 2283038); conditions: primary human bronchial epithelial cells; actives raise or lower the signal;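 also: uPA protein level quantified by ELISA in cell cultures; uPA read one day after compound addition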
Method in brief: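 ELISA for uPA on human primary bronchial epithelial cultures 24 h post-treatment, gain or loss against DMSO. Parallel SRB staining (0.1% after 10% TCA fixation, 560 nm) assessed overt cytotoxicity.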

[19] = read-out: Urokinase-type plasminogen activator receptor (uPAR), PLAUR (gene 5329); experiment: BSK_BE3C_uPAR: BioMAP Diversity Plus: BE3C Assay for Urokinase-type plasminogen activator receptor (uPAR) Biomarker Activity (AID 2283039); conditions: primary human bronchial epithelial cells; actives raise or lower the signal;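 also: cells exposed to compound for one day before measurement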
Method in brief: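 Primary human bronchial epithelial cells dosed for 24 h; uPAR quantified by ELISA with bidirectional fitting against DMSO. Overt cytotoxicity assessed in parallel cultures by SRB total-protein staining (0.1% SRB, 560 nm).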

[20] = read-out: Interleukin-6 (IL6), IL6 (gene 3569); experiment: BSK_CASM3C_IL6: BioMAP Diversity Plus: CASM3C Assay for Interleukin-6 (IL6) Biomarker Activity for (AID 2283040); conditions: primary human coronary artery smooth muscle cells; actives raise or lower the signal

SMILES: CC(C)N(Cc1ccccc1)C(=O)C(C)(C)C
- outcome [1]: inactive
- outcome [2]: inactive
- outcome [3]: inactive
- outcome [4]: inactive
- outcome [5]: inactive
- outcome [6]: inactive
- outcome [7]: inactive
- outcome [8]: inactive
- outcome [9]: inactive
- outcome [10]: inactive
- outcome [11]: inactive
- outcome [12]: inactive
- outcome [13]: inactive
- outcome [14]: inactive
- outcome [15]: inactive
- outcome [16]: inactive
- outcome [17]: inactive
- outcome [18]: inactive
- outcome [19]: inactive
- outcome [20]: inactive

SMILES: C1=Cc2cccc3cccc1c23
- outcome [1]: inactive
- outcome [2]: inactive
- outcome [3]: inactive
- outcome [4]: inactive
- outcome [5]: inactive
- outcome [6]: inactive
- outcome [7]: inactive
- outcome [8]: inactive
- outcome [9]: inactive
- outcome [10]: inactive
- outcome [11]: inactive
- outcome [12]: inactive
- outcome [13]: inactive
- outcome [14]: inactive
- outcome [15]: inactive
- outcome [16]: inactive
- outcome [17]: inactive
- outcome [18]: inactive
- outcome [19]: inactive
- outcome [20]: inactive

SMILES: CCOc1cccc(C2(N3CCN(c4ccccc4)CC3)CCC(C)CC2)c1 (stereo not given)
- outcome [1]: inactive
- outcome [2]: inactive
- outcome [3]: inactive
- outcome [4]: inactive
- outcome [5]: inactive
- outcome [6]: inactive
- outcome [7]: inactive
- outcome [8]: inactive
- outcome [9]: inactive
- outcome [10]: inactive
- outcome [11]: inactive
- outcome [12]: inactive
- outcome [13]: inactive
- outcome [14]: inactive
- outcome [15]: inactive
- outcome [16]: inactive
- outcome [17]: inactive
- outcome [18]: inactive
- outcome [19]: inactive
- outcome [20]: inactive

SMILES: Brc1ccc(Oc2ccccc2)cc1
- outcome [1]: inactive
- outcome [2]: inactive
- AC50 [3]: 28.9 µM (active)
- outcome [4]: inactive
- outcome [5]: inactive
- outcome [6]: inactive
- outcome [7]: inactive
- outcome [8]: inactive
- outcome [9]: inactive
- outcome [10]: inactive
- outcome [11]: inactive
- outcome [12]: inactive
- outcome [13]: inactive
- outcome [14]: inactive
- outcome [15]: inactive
- outcome [16]: inactive
- outcome [17]: inactive
- outcome [18]: inactive
- outcome [19]: inactive
- outcome [20]: inactive

SMILES: CC(O)CCO (stereo not given)
- outcome [1]: inactive
- outcome [2]: inactive
- outcome [3]: inactive
- outcome [4]: inactive
- outcome [5]: inactive
- outcome [6]: inactive
- outcome [7]: inactive
- outcome [8]: inactive
- outcome [9]: inactive
- outcome [10]: inactive
- outcome [11]: inactive
- outcome [12]: inactive
- outcome [13]: inactive
- outcome [14]: inactive
- outcome [15]: inactive
- outcome [16]: inactive
- outcome [17]: inactive
- outcome [18]: inactive
- outcome [19]: inactive
- outcome [20]: inactive

SMILES: Nc1ccc([N+](=O)[O-])cc1
- outcome [1]: inactive
- outcome [2]: inactive
- outcome [3]: inactive
- outcome [4]: inactive
- outcome [5]: inactive
- outcome [6]: inactive
- outcome [7]: inactive
- outcome [8]: inactive
- outcome [9]: inactive
- outcome [10]: inactive
- outcome [11]: inactive
- outcome [12]: inactive
- outcome [13]: inactive
- outcome [14]: inactive
- outcome [15]: inactive
- outcome [16]: inactive
- outcome [17]: inactive
- outcome [18]: inactive
- outcome [19]: inactive
- outcome [20]: inactive
